Experimental data as given in PubChem BioAssay AID1347070 (National Center for Advancing Translational Sciences (NCATS), 2019).
About 20 (0.02%) of roughly 94,000 compounds were called active. About 1% were inconclusive and are not listed. These entries were drawn from the full list. Unmarked numbers belong to inactive results. Calls come from the whole dose curve; as a rule, active = well fitted activation curve with a large enough effect; inconclusive = small, poorly fitted or top-dose-only effect; inactive = flat fitted curve, though single readings scatter.

Assay: qHTS of alpha-syn Inhibitors: NCGC Sytravon Library Screen; note: 0% is about no effect
Details: S. cerevisiae alpha-synuclein toxicity rescue, BacTiter-Glo growth, 24 h; series mostly up to 46.1 µM; growth rescue (activation): at the top concentration
Source text: The goal of this project is to identify new chemical probes capable of reversing the toxicity associated with the Parkinson disease-related protein, alpha-synuclein. Compounds will be selected on their ability to restore growth in yeast cells expressing toxic levels of alpha-synuclein. These compounds will provide a complementary approach to deciphering the tangled mechanisms of toxicity and protection that we have uncovered through genome-wide genetic screens and are beginning to uncover in a large-scale proteomics analysis with mass spectroscopy. To this end, a miniaturized assay was developed to be screened against the Molecular Libraries Small Molecule Repository (MLSMR) to discover alpha-synuclein inhibitors. […] The phenotype of interest will be that of an Activator and this screen is run against the NCGC Sytravon Library collection. NIH Chemical Genomics Center [NCGC] NIH Molecular Libraries Probe Centers Network [MLPCN] MLPCN Grant: NS060957 Assay Submitter (PI): Susan Lindquist, Whitehead Institute/MIT
Dispense 2.5 microL yeast galactose medium per 1536-well plate, pin compound, dispense 2.5 microL alpha-synuclein expressing yeast in galactose medium at OD600=0.02 (pregrown in raffinose medium to mid-log phase) per well, incubate for 24 hr at 30 deg C, and cell growth will be measured using 5 microL of Bactiter/Glo reagent to entire plate and read using Luminescence Protocol in ViewLux.

SMILES	growth rescue (activation) [%]
CC(=O)Nc1ccc(C=CC(=O)c2ccc([N+](=O)[O-])cc2)cc1	5.68
CC1CCCC(NC(=O)COC(=O)c2ccccc2C(=O)N(C)C2CCCCC2)C1C (centres undefined)	-3.25
Cc1cc(=O)oc2c3c(cc(OCC(=O)NCCC(=O)N[C@@H](C)C(=O)O)c12)OC(C)(C)CC3	3.65
COc1ccc(CN2C[C@H]3CON(C)[C@H]3C[C@H]2c2ccc(-c3cccc(F)c3)cc2)cc1	0.355
O=C(COC(=O)CCc1ccc(S(=O)(=O)N2CCOCC2)cc1)Nc1cccc(Cl)c1	-1.34
CC(=O)NC1C(Oc2ccc(C=O)cc2)OC(COC(C)=O)C(OC(C)=O)C1OC(C)=O (centres undefined)	3.09
CCc1ccccc1OCC(=O)Nc1nnc(C2CC2)s1	-0.762
C=C(C)CNC(=O)c1ccc(OC2CCN(C(=O)COC)CC2)cc1	4.36
COc1ccc(CCNC(=O)C(=O)NCC2CCCN2S(=O)(=O)c2cccs2)cc1OC (centres undefined)	8.88
CC1(C)OC(=O)C2=C(CC(c3ccccc3)OC2CCc2ccccc2)O1 (centres undefined)	-5.04
CCOC(=O)C=Cc1ccc(C(=O)OCC)[nH]1	7.29
CCOn1c(=O)c(=O)n(O)c2ccccc21	-0.897
COc1ccc(NS(=O)(=O)c2ccc(F)cc2F)cn1	4.98
CC(C)CN(C(=O)COC(=O)c1ccc(Cl)c(N)c1)c1c(N)n(Cc2ccccc2)c(=O)[nH]c1=O	-2.42
CC(=O)c1sc(N)nc1C	-4.44
O=C1COc2ccc(S(=O)(=O)NCCc3ccc(Cl)cc3)cc2N1	0.307
CCCCn1c(N)c(N(CC(C)C)C(=O)C2CSC3(C)CCC(=O)N23)c(=O)[nH]c1=O (centres undefined)	5.73
O=C(CN1C(=O)NC2(CCc3ccccc32)C1=O)NC1CCCCC1 (centres undefined)	-10.1
Cc1cc(C)c(NC(=O)CN2C(=O)NC(Cc3ccccc3)C2=O)c(C)c1 (centres undefined)	-1.11
O=C(O)c1ccccc1Cc1ccc(F)c2ccccc12	-44.2
CC(C)CCN1CCN(Cc2ccc(C(F)(F)F)cc2)CC1CCO (centres undefined)	3.51
Cc1ccc(C)c(OCCC(=O)OCC(=O)c2ccc3c(c2)NC(=O)CO3)c1	1.8
CC(=O)Nc1ccc(NC(=O)CSc2ncnc3c2cnn3Cc2ccccc2)cc1	5.2
CCCc1cc(=O)[nH]c(SCc2cc(=O)oc3c(C)c(C)ccc23)n1	2.67
Cc1c(NC(=O)C(C)OC(=O)c2c3c(nc4ccccc24)CCC(C)C3)c(=O)n(-c2ccccc2)n1C (centres undefined)	-4.21

SMILES	growth rescue (activation) [%]
Cc1cc(C(=O)CCC(=O)NNC(=O)c2ccccc2O)c(C)s1	-2.99
Cc1ccc(OCCC(=O)OCC(=O)N2c3ccccc3NC(=O)C2(C)C)cc1	2.18
O=C(CN1CCOCC1)Nc1cccc([N+](=O)[O-])c1	-0.986
c1ccc(-c2nnc(N3CCOCC3)c3ccccc23)cc1	3.62
CCOCc1nnc(NC(=O)CCS(=O)(=O)Cc2ccccc2)s1	2.27
CCCC(C(=O)NC1CCCC1)N(C(=O)Cn1nnc(-c2ccc(C)o2)n1)c1cccc(O)c1 (centres undefined)	-2.04
CCN(C(=O)CSc1nnnn1-c1ccccc1OC)C1CCS(=O)(=O)C1 (centres undefined)	16.7
O=c1[nH]c2ccc(S(=O)(=O)N3CCCC3)cc2[nH]1	0.361
Cc1nnc(SCCCCSc2nnc(C)c(=O)[nH]2)[nH]c1=O	1.74
COc1ccc(N2CCN(C(=S)Nc3ccc(S(N)(=O)=O)cc3)CC2)cc1	-4.62
COc1ccc(/C=N/S(=O)(=O)c2ccccc2)cc1OC	-2.84
Cc1ccc([C@H]2N[C@]3(CCCN(CC4CCCCC4)C3=O)[C@H]3C(=O)N(Cc4ccccc4)C(=O)[C@@H]23)cc1	4.32
CCCCn1c(N)c(N(CCOC)C(=O)c2sc3ccccc3c2Cl)c(=O)[nH]c1=O	11.1
CC(=O)NCc1ccc(S(=O)(=O)NC2CCN(Cc3ccccc3)CC2)cc1	-8.63
CCN(CC(=O)Nc1c(F)cccc1F)C(=O)c1ccc(Sc2nncn2C)c([N+](=O)[O-])c1	0.905
O=c1[nH]nc(SCCS(=O)(=O)c2ccc(F)cc2)n1-c1ccccc1C(F)(F)F	3.73
Cc1sc2nc(CSCC(=O)NC3CCCCC3)[nH]c(=O)c2c1C	2.44
CC1(C)C[C@H]2C3=CCC4[C@@]5(C)CC[C@H](O)[C@](C)(CO)C5CC[C@@]4(C)[C@]3(C)C[C@@H](O)[C@@]2(CO)[C@@H](O)[C@@H]1O (some centres undefined)	1.74
Cc1c(C(=O)NC(C)C2CC3CCC2C3)cccc1[N+](=O)[O-] (centres undefined)	11.3
O=C(CCNC(=O)c1ccc([N+](=O)[O-])cc1)NC1CCCCC1	1.09
Cn1c(CSCC(=O)Nc2ccccc2)nnc1SCc1ccccc1	-12.3
Cc1cccc(N(CC(=O)N2CCCC2)S(C)(=O)=O)c1C	-7.71
CN(C)C(CNC(=O)c1cc(Br)c(Br)s1)c1ccco1 (centres undefined)	3.91
Cc1ccc(CN2CCC(N3CCC(C(=O)NCC4CCCO4)CC3)CC2)o1 (centres undefined)	-3.72
